Where a name gives a salt, the structure may show the parent alone. ± gives the standard deviation of the averaged measurements.
Experiments:
Assay in all cases: growth (OD600 after 10 h); higher = more growth (less inhibition)
[1] = test system: E. coli TESEC Alr+ wild-type control; settings: compound 0.1 mM; raw OD600 reference: median of DMSO wells 0.241, cell-free background 0.041
Procedure: (§1)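 TESEC Mtb Alr E. coli, or the Alr+ wild-type control, in 384-well plates with Prestwick library compounds at 0.1 mM and 1% DMSO, across arabinose induction levels of 1E3 to 1E7 nM. Growth is read as OD600 after 10 h at 37 °C in triplicate biological replicates.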

E. coli TESEC Mtb Alr [2] = settings: compound 0.1 mM
Procedure: as §1

E. coli TESEC Mtb Asd = settings: compound 0.1 mM
Procedure: (§2)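 TESEC E. coli strains in which the native enzyme is deleted and replaced by arabinose-inducible Mtb Asd, DapB, CysH or TrpD, each grown in its selective medium. Strains were screened against the Prestwick library at 0.1 mM and 1% DMSO in 384-well format at low and high arabinose induction. Growth is read as OD600 after 10 h in triplicate.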

E. coli TESEC Mtb DapB = settings: compound 0.1 mM
Procedure: as §2

[3] = test system: E. coli TESEC Alr+ wild-type control; settings: compound 0.1 mM; raw OD600 reference: median of DMSO wells 0.49, cell-free background 0.052
Procedure: (§3)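 TESEC Mtb Alr E. coli (ΔaraC ΔtolC ΔentC Δalr ΔdadX, arabinose-inducible Mtb Alr) or the Alr+ wild-type control strain, grown in defined M9-fructose medium without D-alanine in 96-well plates with Prestwick library compounds at 0.1 mM and 1% DMSO. Low Alr induction is 0.1 µM arabinose and high induction is 10 mM arabinose.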

E. coli TESEC Mtb Alr [4] = settings: compound 0.1 mM; remark: listed apart in the source
Procedure: as §3

[5] = arabinose 1000 nM, raw OD600 reference: median of DMSO wells 0.294, cell-free background 0.041
[6] = arabinose 10000 nM, raw OD600 reference: median of DMSO wells 0.264, cell-free background 0.041
[7] = arabinose 100000 nM, raw OD600 reference: median of DMSO wells 0.201, cell-free background 0.041
[8] = arabinose 1000000 nM, raw OD600 reference: median of DMSO wells 0.193, cell-free background 0.041
[9] = arabinose 10000000 nM, raw OD600 reference: median of DMSO wells 0.146, cell-free background 0.041
[10] = arabinose induction (level): High, raw OD600 reference: median of DMSO wells 0.331, cell-free background 0.041
[11] = arabinose induction (level): Low, raw OD600 reference: median of DMSO wells 0.417, cell-free background 0.041
[12] = arabinose induction (level): High, raw OD600 reference: median of DMSO wells […], cell-free background 0.041
[13] = arabinose induction (level): Low, raw OD600 reference: median of DMSO wells 0.227, cell-free background 0.041
[14] = arabinose 100 nM, raw OD600 reference: median of DMSO wells 0.413, cell-free background 0.052
[15] = arabinose 10000000 nM, raw OD600 reference: median of DMSO wells […], cell-free background 0.052

SMILES | growth [1] | growth (E. coli TESEC Mtb Alr [2]; [5]) | growth (E. coli TESEC Mtb Alr [2]; [6]) | growth (E. coli TESEC Mtb Alr [2]; [7]) | growth (E. coli TESEC Mtb Alr [2]; [8]) | growth (E. coli TESEC Mtb Alr [2]; [9]) | growth (E. coli TESEC Mtb Asd; [10]) | growth (E. coli TESEC Mtb Asd; [11]) | growth (E. coli TESEC Mtb DapB; [12]) | growth (E. coli TESEC Mtb DapB; [13]) | growth [3] | growth (E. coli TESEC Mtb Alr [4]; [14]) | growth (E. coli TESEC Mtb Alr [4]; [15])
CCN(CC)C(=O)Nc1ccc(OCC(O)CNC(C)(C)C)c(C(C)=O)c1 (centres undefined) [Celiprolol HCl] | 0.215 ± 0.0023 | 0.292 ± 0.0042 | 0.247 ± 0.0042 | 0.221 ± 0.028 | 0.171 ± 0.0053 | 0.135 ± 0.0071 | 0.245 ± 0.048 | 0.341 ± 0.089 | 0.192 ± 0.009 | 0.264 ± 0.058 | 0.455 ± 0.027 | 0.421 ± 0.0097 | 0.356 ± 0.014
Nc1ccc(S(=O)(=O)Nc2ncccn2)cc1 [Sulfadiazine] | 0.257 ± 0.0066 | 0.288 ± 0.017 | 0.241 ± 0.0079 | 0.199 ± 0.036 | 0.1549 ± 0.0004 | 0.146 ± 0.0024 | 0.374 ± 0.043 | 0.414 ± 0.0071 | 0.184 ± 0.015 | 0.187 ± 0.023 | 0.464 ± 0.054 | 0.411 ± 0.011 | 0.312 ± 0.066
CCN(CC)CCOC(=O)C(c1ccccc1)c1ccccc1 [Adiphenine hydrochloride] | 0.222 ± 0.0088 | 0.309 ± 0.033 | 0.252 ± 0.004 | 0.168 ± 0.0062 | 0.14 ± 0.0034 | 0.142 ± 0.0034 | 0.197 ± 0.033 | 0.382 ± 0.069 | 0.165 ± 0.0095 | 0.223 ± 0.046 | 0.494 ± 0.04 | 0.414 ± 0.0051 | 0.313 ± 0.051
Cc1cnc(C(=O)O)c[n+]1[O-] [Acipimox] | 0.244 ± 0.006 | 0.304 ± 0.025 | 0.247 ± 0.0063 | 0.218 ± 0.029 | 0.1751 ± 0.0015 | 0.1397 ± 0.00085 | 0.263 ± 0.085 | 0.282 ± 0.065 | 0.199 ± 0.013 | 0.217 ± 0.021 | 0.497 ± 0.06 | 0.41 ± 0.009 | 0.338 ± 0.021
CC(C)c1nc(CN(C)C(=O)N[C@H](C(=O)N[C@@H](Cc2ccccc2)C[C@H](O)[C@H](Cc2ccccc2)NC(=O)OCc2cncs2)C(C)C)cs1 [Ritonavir] | 0.166 ± 0.0093 | 0.216 ± 0.015 | 0.221 ± 0.025 | 0.217 ± 0.012 | 0.114 ± 0.0092 | 0.159 ± 0.0028 | 0.245 ± 0.0089 | 0.15 ± 0.008 | 0.192 ± 0.013 | 0.25 ± 0.0048 | 0.362 ± 0.01 | – | –
CC(C)[N+](C)(CCOC(=O)C1c2ccccc2Oc2ccccc21)C(C)C [Propantheline bromide] | 0.169 ± 0.0072 | 0.231 ± 0.025 | 0.269 ± 0.0034 | 0.155 ± 0.0034 | 0.153 ± 0.0025 | 0.132 ± 0.0019 | 0.233 ± 0.051 | 0.417 ± 0.047 | 0.156 ± 0.011 | 0.17 ± 0.0089 | 0.644 ± 0.057 | 0.406 ± 0.011 | 0.32773 ± 0.00025
CC[N+](C)(C)Cc1ccccc1Br [Bretylium tosylate] | 0.253 ± 0.011 | 0.323 ± 0.02 | 0.261 ± 0.0084 | 0.22 ± 0.0026 | 0.1733 ± 0.00021 | 0.1633 ± 0.00072 | 0.484 ± 0.032 | 0.476 ± 0.018 | 0.221 ± 0.025 | 0.241 ± 0.013 | 0.624 ± 0.021 | 0.409 ± 0.015 | 0.324 ± 0.017
O=c1[nH]c(=O)n([C@H]2C[C@H](O)[C@@H](CO)O2)cc1F [Floxuridine] | 0.0553 ± 0.00059 | 0.0615 ± 0.0068 | 0.04377 ± 0.00025 | 0.052 ± 0.0014 | 0.0434 ± 0.0004 | 0.05017 ± 0.0005 | 0.088 ± 0.0059 | 0.0873 ± 0.011 | 0.129 ± 0.0019 | 0.165 ± 0.0032 | 0.356 ± 0.0098 | 0.387 ± 0.0052 | 0.0748 ± 0.0061
CN1C2CCCC1CC(NC(=O)c1nn(C)c3ccccc13)C2 (centres undefined) [Granisetron] | 0.208 ± 0.0038 | 0.301 ± 0.026 | 0.2743 ± 0.0024 | 0.171 ± 0.0068 | 0.213 ± 0.014 | 0.126 ± 0.0041 | 0.28 ± 0.063 | 0.379 ± 0.08 | 0.202 ± 0.022 | 0.238 ± 0.015 | 0.549 ± 0.068 | 0.424 ± 0.0065 | 0.351 ± 0.0039
O=C(O)CCc1nc(-c2ccccc2)c(-c2ccccc2)o1 [Oxaprozin] | 0.143 ± 0.0053 | 0.169 ± 0.0038 | 0.206 ± 0.0029 | 0.102 ± 0.0063 | 0.0905 ± 0.0025 | 0.0775 ± 0.0013 | 0.223 ± 0.022 | 0.165 ± 0.0041 | 0.139 ± 0.0021 | 0.152 ± 0.0088 | 0.381 ± 0.039 | 0.3746 ± 0.0018 | 0.128 ± 0.0076
COCCOC(=O)C1=C(C)NC(C)=C(C(=O)OC(C)C)C1c1cccc([N+](=O)[O-])c1 (centres undefined) [Nimodipine] | 0.18 ± 0.017 | 0.176 ± 0.062 | 0.0601 ± 0.0043 | 0.154 ± 0.0027 | 0.0632 ± 0.0037 | 0.08053 ± 0.00035 | 0.274 ± 0.024 | 0.487 ± 0.0068 | 0.169 ± 0.016 | 0.197 ± 0.037 | 0.325 ± 0.004 | 0.404 ± 0.025 | 0.0716 ± 0.011
CN1CCC(=C2c3ccccc3C=Cc3ccccc32)CC1 [Cyproheptadine hydrochloride] | 0.145 ± 0.0056 | 0.163 ± 0.02 | 0.16 ± 0.0079 | 0.12 ± 0.0049 | 0.0596 ± 0.00044 | 0.0772 ± 0.00078 | 0.15 ± 0.0059 | 0.186 ± 0.0032 | 0.175 ± 0.015 | 0.192 ± 0.011 | 0.452 ± 0.11 | 0.4129 ± 0.0017 | 0.276 ± 0.016
Cn1c(=O)c2c(ncn2CC(O)CO)n(C)c1=O (centres undefined) [Diprophylline] | 0.253 ± 0.0057 | 0.271 ± 0.026 | 0.249 ± 0.013 | 0.197 ± 0.018 | 0.182 ± 0.0025 | 0.138 ± 0.0093 | 0.367 ± 0.021 | 0.452 ± 0.052 | 0.206 ± 0.0061 | 0.24 ± 0.017 | 0.45 ± 0.05 | 0.421 ± 0.0097 | 0.313 ± 0.057
NC(=O)N/N=C/c1ccc([N+](=O)[O-])o1 [Nitrofural] | 0.044 ± 0.00072 | 0.0426 ± 0.00078 | 0.04193 ± 0.00015 | 0.044 ± 0.0018 | 0.042 ± 0.00045 | 0.0427 ± 0.00084 | 0.0898 ± 0.0054 | 0.0756 ± 0.0054 | 0.11 ± 0.0086 | 0.145 ± 0.016 | 0.0529 ± 0.0016 | 0.0532 ± 0.0056 | 0.0522 ± 0.00076
Cc1cc(C(C)(C)CC(C)(C)C)ccc1OCCOCC[N+](C)(C)Cc1ccccc1 [Methyl benzethonium chloride] | 0.0446 ± 0.0012 | 0.0483 ± 0.0025 | 0.0504 ± 0.002 | 0.0489 ± 0.00059 | 0.04487 ± 0.00031 | 0.04963 ± 0.00035 | 0.0532 ± 0.001 | 0.0608 ± 0.0092 | 0.0545 ± 0.0014 | 0.0542 ± 0.00078 | 0.0474 ± 0.00066 | 0.0556 ± 0.0023 | 0.0529 ± 0.0018
COc1cc(NC(C)CCCN)c2ncccc2c1 (centres undefined) [Primaquine diphosphate] | 0.0466 ± 0.00081 | 0.0463 ± 0.00081 | 0.04143 ± 0.00031 | 0.0508 ± 0.0023 | 0.043 ± 0.00026 | 0.0577 ± 0.0019 | 0.0857 ± 0.0065 | 0.0611 ± 0.0046 | 0.122 ± 0.092 | 0.0664 ± 0.0032 | 0.267 ± 0.025 | 0.38 ± 0.018 | 0.08 ± 0.024
N=C(N)NS(=O)(=O)c1ccc(N)cc1 [Sulfaguanidine] | 0.249 ± 0.013 | 0.292 ± 0.029 | 0.26 ± 0.0047 | 0.227 ± 0.027 | 0.173 ± 0.0041 | 0.143 ± 0.0034 | 0.38 ± 0.028 | 0.383 ± 0.021 | 0.203 ± 0.0078 | 0.249 ± 0.032 | 0.431 ± 0.022 | 0.41 ± 0.016 | 0.383 ± 0.022
